SMILES strings stand for the structures. For some assays here: Entries with a potency or affinity are not part of this list.

Common to all, as to design: scale not given: direction of the effect not stated beside the values
For test [1], the target named is Protein translocase subunit SecA (Escherichia coli (strain K12)) (UniProt P10408). Nature of the test: Assay to Identify E. coli SecA ATPase Inhibitors. In kind it is functional. Particulars: 30 µM.
Test [2] has as its target T1, Ubiquitin-activating enzyme e1, putative (Leishmania donovani (strain BPK282A1)) (UniProt E9BSI1).
T1 sequence (whole entry): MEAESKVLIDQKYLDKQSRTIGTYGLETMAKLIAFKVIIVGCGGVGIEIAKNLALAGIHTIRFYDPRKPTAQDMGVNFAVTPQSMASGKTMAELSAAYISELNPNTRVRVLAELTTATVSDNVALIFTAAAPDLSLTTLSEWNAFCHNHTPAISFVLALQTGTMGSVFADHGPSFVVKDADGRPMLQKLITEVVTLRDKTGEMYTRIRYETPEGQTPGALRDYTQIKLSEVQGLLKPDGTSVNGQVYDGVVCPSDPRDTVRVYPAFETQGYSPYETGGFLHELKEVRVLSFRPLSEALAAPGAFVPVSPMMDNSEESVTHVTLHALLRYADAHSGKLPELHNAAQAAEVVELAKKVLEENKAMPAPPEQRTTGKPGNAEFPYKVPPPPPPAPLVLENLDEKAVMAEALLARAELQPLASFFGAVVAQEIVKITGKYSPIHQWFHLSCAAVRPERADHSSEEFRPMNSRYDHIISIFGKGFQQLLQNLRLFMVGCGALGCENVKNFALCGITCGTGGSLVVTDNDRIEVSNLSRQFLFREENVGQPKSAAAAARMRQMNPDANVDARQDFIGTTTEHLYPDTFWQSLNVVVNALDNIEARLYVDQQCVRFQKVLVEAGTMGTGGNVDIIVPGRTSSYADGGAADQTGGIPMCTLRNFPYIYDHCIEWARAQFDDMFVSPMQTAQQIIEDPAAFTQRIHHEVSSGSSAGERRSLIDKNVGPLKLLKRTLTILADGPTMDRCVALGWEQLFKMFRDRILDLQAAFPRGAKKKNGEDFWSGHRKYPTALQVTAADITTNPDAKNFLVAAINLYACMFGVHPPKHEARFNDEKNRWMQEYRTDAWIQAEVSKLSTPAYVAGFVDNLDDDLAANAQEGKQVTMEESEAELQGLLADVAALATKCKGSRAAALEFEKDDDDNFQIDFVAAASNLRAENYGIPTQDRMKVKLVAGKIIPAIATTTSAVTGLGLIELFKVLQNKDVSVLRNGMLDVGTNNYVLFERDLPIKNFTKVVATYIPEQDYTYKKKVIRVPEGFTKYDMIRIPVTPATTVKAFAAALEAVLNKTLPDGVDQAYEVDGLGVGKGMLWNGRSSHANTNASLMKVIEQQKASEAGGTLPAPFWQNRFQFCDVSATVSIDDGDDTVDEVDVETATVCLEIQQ
Put plainly: Leishmania donovani Ubiquitin Activating Enzyme (LdE1). Particulars: 30 µM. In kind it is functional.

The target of test [3] is Sialic acid-binding Ig-like lectin 9 (Homo sapiens) (UniProt Q9Y336). Put plainly: Hs-Siglec9 ALPHAscreen SOP 20170721. Particulars: 10 µM.
Sequence of Sialic acid-binding Ig-like lectin 9 (Homo sapiens) (Q9Y336 whole entry): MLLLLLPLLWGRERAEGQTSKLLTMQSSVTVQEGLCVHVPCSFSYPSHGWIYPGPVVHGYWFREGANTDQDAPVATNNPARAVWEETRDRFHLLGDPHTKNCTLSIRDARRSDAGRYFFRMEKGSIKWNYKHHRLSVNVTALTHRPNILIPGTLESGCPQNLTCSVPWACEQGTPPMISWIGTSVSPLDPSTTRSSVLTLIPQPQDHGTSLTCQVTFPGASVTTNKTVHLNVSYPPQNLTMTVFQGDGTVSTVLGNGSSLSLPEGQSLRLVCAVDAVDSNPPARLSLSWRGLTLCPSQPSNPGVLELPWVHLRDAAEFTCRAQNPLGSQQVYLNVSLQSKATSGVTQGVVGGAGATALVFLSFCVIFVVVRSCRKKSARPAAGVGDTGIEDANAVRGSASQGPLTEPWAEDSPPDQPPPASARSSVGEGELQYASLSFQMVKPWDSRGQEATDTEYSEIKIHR
The next test relates to Trypanosoma cruzi. Nature of the test: Trypanosoma cruzi phosphomannomutase and mannose-1-phosphate guanylyltransferase assay. It is filed as functional. As to conditions: 10 µM.
The target of test [4] is T2, Arginase-2, mitochondrial (Homo sapiens) (UniProt P78540).
T2 sequence (whole entry): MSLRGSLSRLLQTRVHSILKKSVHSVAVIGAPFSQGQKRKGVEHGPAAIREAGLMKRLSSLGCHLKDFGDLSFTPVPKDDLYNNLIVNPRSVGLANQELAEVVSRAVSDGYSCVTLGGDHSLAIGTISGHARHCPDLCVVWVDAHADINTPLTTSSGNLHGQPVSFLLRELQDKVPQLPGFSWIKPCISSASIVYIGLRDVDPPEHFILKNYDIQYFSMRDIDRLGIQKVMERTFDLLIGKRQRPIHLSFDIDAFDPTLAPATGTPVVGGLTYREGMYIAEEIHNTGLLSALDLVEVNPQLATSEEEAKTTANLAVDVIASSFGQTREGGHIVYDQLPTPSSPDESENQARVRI
Put plainly: in vitro enzyme assay to detect the production of urea directly proportional to the activity of Arginase II. Note: in the data most compounds retested in dose-response had high values. In kind it is functional. Particulars: 33.3 µM.

Test [5] has as its target T3, Proteasome subunit beta (Trypanosoma cruzi) (UniProt O96673).
T3 sequence (whole entry): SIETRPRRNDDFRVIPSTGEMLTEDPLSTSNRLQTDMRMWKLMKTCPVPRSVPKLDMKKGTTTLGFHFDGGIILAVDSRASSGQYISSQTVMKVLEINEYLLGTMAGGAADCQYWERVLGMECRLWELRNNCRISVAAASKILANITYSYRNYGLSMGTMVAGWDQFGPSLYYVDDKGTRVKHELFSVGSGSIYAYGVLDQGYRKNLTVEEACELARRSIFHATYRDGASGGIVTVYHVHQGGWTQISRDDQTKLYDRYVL
Nature of the test: Trypanosoma cruzi proteasome chymotrypsin-like activity (TcProtChymo) assay. Note: in the data most compounds retested in dose-response had high values. As to conditions: 9.37 µM. It is filed as functional.

Another test is filed under the species Homo sapiens. Nature of the test: To identify inhibition of the IFN signalling (Jak-Stat) pathway via expression of an eGFP reporter gene under the control of an IFN-stimulated response element (ISRE) containing MxA promoter. In kind it is functional. Particulars: 30 µM.
The target in test [6] is T4, Tyrosyl-tRNA synthetase, putative (Trypanosoma cruzi (strain CL Brener)) (UniProt Q4DSP6).
T4 sequence (whole entry): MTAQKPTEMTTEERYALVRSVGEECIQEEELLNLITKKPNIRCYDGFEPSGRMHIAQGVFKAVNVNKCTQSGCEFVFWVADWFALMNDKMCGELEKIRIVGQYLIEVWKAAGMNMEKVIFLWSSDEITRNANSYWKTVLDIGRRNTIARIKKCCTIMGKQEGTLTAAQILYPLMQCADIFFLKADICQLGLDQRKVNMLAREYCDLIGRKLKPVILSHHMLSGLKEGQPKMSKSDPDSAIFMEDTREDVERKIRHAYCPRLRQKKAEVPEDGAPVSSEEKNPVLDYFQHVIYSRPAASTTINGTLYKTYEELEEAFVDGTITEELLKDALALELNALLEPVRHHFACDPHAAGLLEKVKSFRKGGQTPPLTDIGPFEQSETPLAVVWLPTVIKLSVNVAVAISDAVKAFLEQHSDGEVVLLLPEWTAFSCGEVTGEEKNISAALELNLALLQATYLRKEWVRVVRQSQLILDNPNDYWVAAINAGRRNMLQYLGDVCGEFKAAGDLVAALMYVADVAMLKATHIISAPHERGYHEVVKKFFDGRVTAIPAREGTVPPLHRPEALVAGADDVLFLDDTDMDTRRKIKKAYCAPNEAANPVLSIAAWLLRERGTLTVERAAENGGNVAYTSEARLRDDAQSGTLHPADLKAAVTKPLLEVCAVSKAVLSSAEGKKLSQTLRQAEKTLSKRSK
Nature of the test: Trypanosoma cruzi tyrosyl tRNA synthetase (TcYRS) _High Tyrosine SOP. Note: in the data most compounds retested in dose-response had high values. In kind it is functional. As to conditions: 30 µM.

Test [7] addresses T4, Tyrosyl-tRNA synthetase, putative (Trypanosoma cruzi (strain CL Brener)). Nature of the test: Trypanosoma cruzi tyrosyl tRNA synthetase (TcYRS) SOP. As to conditions: 30 µM. It is filed as functional.
The target of test [8] is Chromo domain-containing protein 1 (Saccharomyces cerevisiae (strain ATCC 204508 / S288c) (Baker's yeast)) (UniProt P32657). Nature of the test: ScCHD-1 Enzyme Inhibition Assay. Note: in the data most compounds retested in dose-response had high values. In kind it is functional. Particulars: 30 µM.
Sequence of Chromo domain-containing protein 1 (Saccharomyces cerevisiae (strain ATCC 204508 / S288c) (Baker's yeast)) (P32657 whole entry, the tested form may be a part): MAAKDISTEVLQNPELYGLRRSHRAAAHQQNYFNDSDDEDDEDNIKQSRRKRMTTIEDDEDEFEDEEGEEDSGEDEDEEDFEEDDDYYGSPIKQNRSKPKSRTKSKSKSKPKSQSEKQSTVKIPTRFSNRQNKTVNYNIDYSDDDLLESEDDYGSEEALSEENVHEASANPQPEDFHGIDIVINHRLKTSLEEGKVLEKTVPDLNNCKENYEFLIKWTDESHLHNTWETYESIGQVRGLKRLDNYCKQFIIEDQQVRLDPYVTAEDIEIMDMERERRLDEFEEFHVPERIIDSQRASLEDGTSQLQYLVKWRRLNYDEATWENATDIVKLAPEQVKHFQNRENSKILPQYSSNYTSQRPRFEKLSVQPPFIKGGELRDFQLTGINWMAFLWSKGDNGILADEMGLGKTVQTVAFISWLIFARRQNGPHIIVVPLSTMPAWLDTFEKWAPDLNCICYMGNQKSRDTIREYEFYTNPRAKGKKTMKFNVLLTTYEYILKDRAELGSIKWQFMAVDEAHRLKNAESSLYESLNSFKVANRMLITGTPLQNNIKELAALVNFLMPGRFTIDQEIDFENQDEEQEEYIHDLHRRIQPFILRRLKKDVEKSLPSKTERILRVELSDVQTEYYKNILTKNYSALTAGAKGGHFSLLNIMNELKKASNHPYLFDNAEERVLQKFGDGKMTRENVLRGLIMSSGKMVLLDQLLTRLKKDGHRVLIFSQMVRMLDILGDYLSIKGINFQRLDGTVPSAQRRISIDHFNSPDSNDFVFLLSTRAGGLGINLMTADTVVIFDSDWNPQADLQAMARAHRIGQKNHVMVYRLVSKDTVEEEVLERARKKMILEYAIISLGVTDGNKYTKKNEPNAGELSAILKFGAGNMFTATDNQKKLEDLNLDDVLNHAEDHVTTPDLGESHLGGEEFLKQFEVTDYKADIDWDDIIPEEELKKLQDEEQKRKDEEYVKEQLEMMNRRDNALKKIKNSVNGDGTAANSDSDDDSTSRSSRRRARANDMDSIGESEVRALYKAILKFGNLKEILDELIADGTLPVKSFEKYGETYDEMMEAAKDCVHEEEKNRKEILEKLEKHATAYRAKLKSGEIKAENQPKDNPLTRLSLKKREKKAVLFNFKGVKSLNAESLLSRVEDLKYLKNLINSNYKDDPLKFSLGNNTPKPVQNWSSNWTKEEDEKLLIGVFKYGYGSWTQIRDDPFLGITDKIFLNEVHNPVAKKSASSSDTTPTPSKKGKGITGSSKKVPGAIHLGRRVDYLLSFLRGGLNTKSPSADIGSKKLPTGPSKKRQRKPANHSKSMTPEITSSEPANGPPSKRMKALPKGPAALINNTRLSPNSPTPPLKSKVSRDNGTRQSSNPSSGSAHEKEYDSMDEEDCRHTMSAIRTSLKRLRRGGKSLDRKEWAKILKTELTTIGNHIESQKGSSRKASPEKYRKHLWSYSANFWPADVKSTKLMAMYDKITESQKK

Sequence of Protein translocase subunit SecA (Escherichia coli (strain K12)) (P10408 whole entry): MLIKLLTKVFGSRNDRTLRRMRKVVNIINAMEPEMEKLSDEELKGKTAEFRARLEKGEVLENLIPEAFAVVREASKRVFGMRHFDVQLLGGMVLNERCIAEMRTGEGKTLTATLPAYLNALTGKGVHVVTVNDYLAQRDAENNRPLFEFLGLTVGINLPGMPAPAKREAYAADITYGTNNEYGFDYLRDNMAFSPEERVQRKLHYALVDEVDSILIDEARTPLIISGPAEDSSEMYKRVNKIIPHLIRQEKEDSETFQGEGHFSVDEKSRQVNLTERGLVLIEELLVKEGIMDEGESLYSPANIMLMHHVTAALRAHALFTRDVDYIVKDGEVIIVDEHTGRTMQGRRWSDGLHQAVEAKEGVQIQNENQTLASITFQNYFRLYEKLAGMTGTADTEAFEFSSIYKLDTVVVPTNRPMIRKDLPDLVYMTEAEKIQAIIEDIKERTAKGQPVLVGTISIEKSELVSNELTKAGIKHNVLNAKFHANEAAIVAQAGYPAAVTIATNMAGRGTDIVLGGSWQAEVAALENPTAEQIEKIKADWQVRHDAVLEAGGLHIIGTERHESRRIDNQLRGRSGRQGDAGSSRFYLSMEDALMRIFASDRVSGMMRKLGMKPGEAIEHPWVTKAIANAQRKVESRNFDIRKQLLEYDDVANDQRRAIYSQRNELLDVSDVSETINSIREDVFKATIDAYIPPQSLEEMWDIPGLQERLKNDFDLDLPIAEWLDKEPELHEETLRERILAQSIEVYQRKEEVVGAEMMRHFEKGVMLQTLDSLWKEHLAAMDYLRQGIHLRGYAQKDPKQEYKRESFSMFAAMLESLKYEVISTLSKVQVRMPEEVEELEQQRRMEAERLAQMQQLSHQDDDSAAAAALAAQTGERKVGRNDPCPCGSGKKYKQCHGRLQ

Take `CCn1ccnc1CN1CCCN(C(=O)c2cc(Cl)c[nH]2)CC1`: the Percent Effect in [1] was -1.59%; in test [2], 12.8%; in test [3], 9.67%; in the test with Trypanosoma cruzi, 7.98%; in [4], 8.61%; in test [5], 1.79%. The Percent Effect in the test filed under Homo sapiens is 10.2%; in test [6] it was 3.35%; in [7], 22.9%; in [8], -8.12%.
For `CNc1snc(C)c1C(=O)N1CCCC(n2nc(C)cc2C)C1` (stereo not given), the Percent Effect in test [1] was -9.36%; in test [2], 13.3%; in [3] it was 16.1%; with Trypanosoma cruzi it was 6.02%; in test [4] it was -3.1%; in test [5], 5.68%. Besides, the Percent Effect in the test filed under Homo sapiens was -7.89%; in test [6] it was 4.74%; in test [7] it was 15.4%; in [8], -14.8%.
Consider `CC(C)C(=O)N1CCC2(CCCN(CCOc3ccccc3)C2)C1` (stereo not given), for which the Percent Effect is -6.57% in [1]; 1.3% in [2]; -1.94% in [3]; -3% in the test with Trypanosoma cruzi; 1.83% in test [4]; 1.63% in test [5]. Further, the Percent Effect in the test filed under Homo sapiens is 7.35%; in [6], 2.9%; in [7] it was 10%; in test [8], 11.6%.
Consider `CCc1nccn1-c1cncc(C2CCCN2Cc2ccc(F)cc2)n1` (stereo not given), for which the Percent Effect in [1] is -7.77%; in test [2], 4%; in [3] it was 1.71%; in the test on Trypanosoma cruzi, 1.97%; in [4] it was 0.443%; in test [5], -0.328%. Besides, the Percent Effect in the test listed under Homo sapiens was 35.7%; in test [6] it was 4.23%; in test [7], 5%; in test [8], -27.1%.
For the compound `Cn1cc(C(=O)N2CCC(Cc3nccs3)CC2)cn1`, the Percent Effect in test [1] is 0.12%; in test [2], 6.67%; in test [3], -7.82%; in the test on Trypanosoma cruzi it was -4.54%; in test [4] it was -1.33%; in test [5], 6.73%. Also, the Percent Effect in the test listed under Homo sapiens was 15%; in test [6], 4.23%; in test [7], 0%; in test [8], -28.5%.
As to `Cc1cc(C)n(CC2CCCN2CCS(=O)(=O)c2ccccc2)n1` (stereo not given), the Percent Effect in test [1] was -0.665%; in [2], -7.69%; in [3] it was -1.27%; in the test on Trypanosoma cruzi it was 0.845%; in test [4] it was 9.43%; in test [5], -2.47%. Moreover, the Percent Effect was 18.7% in the test filed under Homo sapiens, 1.44% in [6], -1.21% in test [7] and 1.56% in test [8].
For `Cc1ccoc1-c1nnc(CN2CCn3c(nnc3C3CC3)C2)o1`, the Percent Effect is -3.51% in test [1]; 0% in test [2]; -0.995% in test [3]; 0.201% in the test on Trypanosoma cruzi; 0.444% in [4]; -4.16% in [5]. The Percent Effect is 7.27% in the test filed under Homo sapiens, -1.58% in [6], -10.3% in [7] and -2.12% in test [8].
For the compound `Cc1n[nH]c(=O)c2c(NC(=O)CN3CCOC(C)C3)oc(C)c12` (stereo not given), the Percent Effect in [1] was 1.61%; in [2] it was 17.9%; in test [3] it was -15.7%; with Trypanosoma cruzi it was 1.78%; in test [4], 4.92%; in [5], 16.6%. Further, the Percent Effect in the test filed under Homo sapiens was 25.5%; in test [6], 3.35%; in test [7] it was 18.1%; in test [8], -6.38%.
`COc1ccc(CC(=O)N2CCc3nnc(N(C)C)cc3C2)cc1F`: the Percent Effect in [1] is -3.64%; in test [2], 12.8%; in test [3] it was -2.71%; in the test with Trypanosoma cruzi it was -1.97%; in [4], 1.23%; in [5], 17.7%. Also, the Percent Effect in the test filed under Homo sapiens is 20.5%; in test [6], 5.26%; in test [7] it was 6.02%; in test [8] it was -0.877%.
`CCNC(=O)[C@@H]1C[C@@H](NC(=O)c2cccnc2O)CN1Cc1ccsc1`: the Percent Effect in [1] is -5.31%; in test [2] it was 16.2%; in test [3], 11.3%; with Trypanosoma cruzi, 3.59%; in test [4], 17.1%; in [5] it was 19.2%. Moreover, the Percent Effect was 2.29% in the test filed under Homo sapiens, 6.92% in test [6], 21.9% in test [7] and -4.37% in [8].
Consider `CCc1cc(C(F)(F)F)c2c(C)nn(CC(=O)O)c2n1`, for which the Percent Effect in test [1] was 2.1%; in test [2], 9.33%; in test [3] it was -6.26%; in the test on Trypanosoma cruzi it was -4.14%; in test [4] it was 9.29%; in [5], 11%. In addition, the Percent Effect in the test listed under Homo sapiens was 15.7%; in [6] it was 1.06%; in test [7], 10%; in [8] it was -20.4%.

For the origin of these results see ChEMBL document CHEMBL3988442, “University of Dundee, Small-Polar-MMV Screening Library” (2021).
